Compounds without any hit were thinned out: in the full panel of roughly 79,000, 15% have a hit. Activity calls are given as the source filed them. Rule as the data show it: active = growth inhibition above about 70%; inactive = the rest.
How the values were obtained:
[1] = NCI Yeast Anticancer Drug Screen. Data for the rad52 strain (AID 147);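 also: 0% = growth of vehicle-treated control cultures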; settings: S. cerevisiae rad52 mutant growth inhibition, active compounds read high
How it was run: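 Inhibition of yeast growth, referenced to vehicle controls, was the measured output for a strain with defective DNA damage repair.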

[2] = NCI Yeast Anticancer Drug Screen. Data for the wt1 strain (AID 149);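 also: 0% = growth of vehicle-treated wt1 cultures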; settings: S. cerevisiae wt1 strain (SPY 50644) growth inhibition, active compounds read high
How it was run: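 Using yeast strain wt1, compound-induced growth inhibition was determined against vehicle-treated cultures.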

[3] = NCI Yeast Anticancer Drug Screen. Data for the rad50EPP+ strain (AID 151);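 also: 0% = growth of vehicle-treated control cultures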; settings: S. cerevisiae rad50 mutant strain, active compounds read high
How it was run: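 Genetically defined yeast (rad50EPP+, DNA damage repair alteration) is grown with compound, and inhibition of growth is expressed relative to vehicle-treated controls.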

[4] = NCI Yeast Anticancer Drug Screen. Data for the mgt1 strain (AID 153); settings: S. cerevisiae mgt1 mutant growth inhibition, active compounds read high
How it was run: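 In the mgt1 strain, test compounds were added and growth inhibition was determined relative to vehicle-treated controls.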

[5] = NCI Yeast Anticancer Drug Screen. Data for the rad50 strain (AID 155);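 also: 0% = growth of vehicle-only cultures of the same strain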; settings: S. cerevisiae rad50 strain growth inhibition, active compounds read high
How it was run: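 Relative growth inhibition (compound vs vehicle) was measured in yeast with a defined repair-gene alteration.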

[6] = NCI Yeast Anticancer Drug Screen. Data for the mec2-1 strain (AID 157); settings: S. cerevisiae mec2-1 strain, active compounds read high
How it was run: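 Each compound was tested on mec2-1 yeast, a strain altered in DNA damage repair or cell cycle control. Growth inhibition is reported relative to vehicle.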

[7] = NCI Yeast Anticancer Drug Screen. Data for the rad14 strain (AID 159);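 also: 0% = growth of vehicle-treated control cultures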; settings: S. cerevisiae rad14 strain growth inhibition, active compounds read high
How it was run: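 Screen for anticancer potential: a yeast strain altered in DNA damage repair is grown with compound, and reduced growth is quantified against vehicle controls.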

[8] = NCI Yeast Anticancer Drug Screen. Data for the sgs1 mgt1 strain (AID 161);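 also: 0% = growth of cultures given vehicle only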; settings: S. cerevisiae sgs1 mgt1 strain, active compounds read high
How it was run: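 Test agents were incubated with a DNA-repair-mutant yeast strain. Growth was then read and compared against vehicle-treated controls.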

[9] = NCI Yeast Anticancer Drug Screen. Data for the CLN2oe strain (AID 163);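 also: 0% = growth of vehicle-only control cultures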; settings: S. cerevisiae CLN2oe strain, active compounds read high
How it was run: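 First, the altered yeast strain was treated with each compound; second, its growth was measured; finally, inhibition was derived by comparison with vehicle controls.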

[10] = NCI Yeast Anticancer Drug Screen. Data for the cln2 rad14 strain (AID 165);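 also: 0% = growth equal to vehicle treated cultures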; settings: S. cerevisiae cln2 rad14 strain, active compounds read high
How it was run: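 Test compounds were added to cln2 rad14 yeast cultures; inhibition of growth was then determined by comparison with vehicle treatment.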

[11] = NCI Yeast Anticancer Drug Screen. Data for the bub3 strain (AID 167); settings: S. cerevisiae bub3 mutant strain, active compounds read high
How it was run: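 Screening used yeast with an engineered genetic alteration affecting cell cycle control. Compound-exposed cultures were compared with vehicle cultures, and reduced growth was taken as inhibition.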

[12] = NCI Yeast Anticancer Drug Screen. Data for the wt2 strain (AID 169);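 also: 0% = growth of vehicle-treated yeast cultures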; settings: S. cerevisiae wt2 strain growth inhibition, active compounds read high
How it was run: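 The panel's yeast strains carry defined changes in DNA repair or cell cycle genes. Each strain is grown with compound, and growth loss is scored relative to vehicle.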

[13] = NCI Yeast Anticancer Drug Screen. Data for the mlh1 strain (AID 171);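 also: 0% = growth of vehicle-treated control cultures of the same strain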; settings: S. cerevisiae mlh1 strain growth inhibition, active compounds read high
How it was run: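 Inhibition values reflect reduced yeast growth in the presence of compound, referenced to vehicle controls, using a strain chosen for its alteration in DNA repair or cell cycle control.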

[14] = NCI Yeast Anticancer Drug Screen. Data for the sgs1 strain (AID 173);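 also: 0% = growth of vehicle-only control cultures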; settings: S. cerevisiae sgs1 mutant, active compounds read high
How it was run: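 Vehicle-treated cultures served as reference for growth inhibition of a yeast strain altered in DNA damage repair or cell cycle control after compound exposure.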

[15] = NCI Yeast Anticancer Drug Screen. Data for the mlh1 rad18 strain (AID 175); settings: S. cerevisiae mlh1 rad18 strain growth inhibition, active compounds read high
How it was run: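 Inhibition values reflect reduced growth of mutant yeast versus vehicle-treated controls following compound exposure; the mutations affect DNA damage repair.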

[16] = NCI Yeast Anticancer Drug Screen. Data for the rad18 strain (AID 177); settings: S. cerevisiae rad18 mutant growth inhibition, active compounds read high
How it was run: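 Steps: expose repair-mutant yeast to compound; measure growth; express as inhibition relative to vehicle control.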

[17] = at 5.0 µM (retest, dose inferred, filed as 0.5)
[18] = at 50.0 µM (retest, dose inferred, filed as 5.0)

Measured: growth inhibition

NCCc1ccc(OCc2ccccc2)c(OCc2ccccc2)c1
inactive: [1]; at 1.2 µM -8% | [1]; at 3.7 µM -5% | [1]; at 11.0 µM -6% | [2]; at 1.2 µM 0% | [2]; at 3.7 µM -6% | [2]; at 11.0 µM -28% | [3]; at 1.2 µM -15% | [3]; at 3.7 µM -9% | [3]; at 11.0 µM -19% | [3]; at 33.0 µM 11% | [4]; at 1.2 µM 2% | [4]; at 3.7 µM 13% | [4]; at 11.0 µM 56% | [5]; at 1.2 µM 16% | [5]; at 3.7 µM 17% | [5]; [17] 43% | [5]; at 11.0 µM 35% | [6]; at 1.2 µM 0% | [6]; at 3.7 µM 3% | [6]; [17] 35% | [6]; at 11.0 µM 8% | [7]; at 1.2 µM -27% | [7]; at 3.7 µM -21% | [7]; at 11.0 µM -3% | [8]; [17] -16% | [9]; at 1.2 µM -1% | [9]; at 3.7 µM 3% | [9]; at 11.0 µM -5% | [9]; at 33.0 µM 41% | [10]; [17] 36% | [11]; at 1.2 µM 12% | [11]; at 3.7 µM 20% | [11]; [17] -17% | [11]; at 11.0 µM 35% | [12]; at 1.2 µM -15% | [12]; at 3.7 µM -12% | [12]; at 11.0 µM 37% | [13]; at 1.2 µM -38% | [13]; at 3.7 µM -12% | [13]; at 11.0 µM 43% | [14]; at 1.2 µM -8% | [14]; at 3.7 µM -5% | [14]; at 11.0 µM 51% | [15]; [17] 24% | [16]; at 1.2 µM 2% | [16]; at 3.7 µM 15% | [16]; at 11.0 µM 45%
active: [1]; at 33.0 µM 72% | [1]; at 100.0 µM 92% | [2]; at 33.0 µM 74% | [2]; at 100.0 µM 97% | [3]; at 100.0 µM 83% | [4]; at 33.0 µM 97% | [4]; at 100.0 µM 98% | [5]; at 33.0 µM 90% | [5]; [18] 90% | [5]; at 50.0 µM 91.7% | [5]; at 100.0 µM 96% | [6]; at 33.0 µM 92% | [6]; [18] 96% | [6]; at 50.0 µM 91.5% | [6]; at 100.0 µM 98% | [7]; at 33.0 µM 94% | [7]; at 100.0 µM 97% | [8]; [18] 97% | [9]; at 100.0 µM 97% | [10]; [18] 82% | [11]; at 33.0 µM 87% | [11]; [18] 92% | [11]; at 100.0 µM 96% | [12]; at 33.0 µM 95% | [12]; at 100.0 µM 97% | [13]; at 33.0 µM 95% | [13]; at 100.0 µM 96% | [14]; at 33.0 µM 95% | [14]; at 100.0 µM 96% | [15]; [18] 96% | [15]; at 50.0 µM 90.2% | [16]; at 33.0 µM 91% | [16]; at 100.0 µM 94%

CCC1(O)C(=O)OCc2c1cc1n(c2=O)Cc2c-1nc1ccccc1c2OC (configuration not stated)
active: [1]; at 1.2 µM 80% | [1]; at 3.7 µM 90% | [1]; at 11.0 µM 93% | [1]; at 33.0 µM 93% | [1]; at 100.0 µM 90% | [5]; at 1.2 µM 85% | [5]; at 3.7 µM 93% | [5]; [17] 94% | [5]; at 11.0 µM 94% | [5]; at 33.0 µM 94% | [5]; [18] 90% | [5]; at 50.0 µM 71.2% | [5]; at 100.0 µM 93%
inactive: [2]; at 1.2 µM 11% | [2]; at 3.7 µM 12% | [2]; at 11.0 µM 13% | [2]; at 33.0 µM 12% | [2]; at 100.0 µM 11% | [3]; at 1.2 µM 15% | [3]; at 3.7 µM 28% | [3]; at 11.0 µM 10% | [3]; at 33.0 µM 22% | [3]; at 100.0 µM 27% | [4]; at 1.2 µM -1% | [4]; at 3.7 µM 10% | [4]; at 11.0 µM 4% | [4]; at 33.0 µM 8% | [4]; at 100.0 µM -10% | [6]; at 1.2 µM 1% | [6]; at 3.7 µM 13% | [6]; [17] 54% | [6]; at 11.0 µM 28% | [6]; at 33.0 µM 41% | [6]; [18] 62% | [6]; at 50.0 µM 33.1% | [6]; at 100.0 µM 43% | [8]; [17] 31% | [8]; [18] 33% | [8]; at 50.0 µM -13.6% | [9]; at 1.2 µM -8% | [9]; at 3.7 µM 8% | [9]; at 11.0 µM 16% | [9]; at 33.0 µM 24% | [9]; at 100.0 µM 27% | [10]; [17] 19% | [10]; [18] 18% | [10]; at 50.0 µM 2.7% | [11]; at 1.2 µM -10% | [11]; at 3.7 µM -1% | [11]; [17] 6% | [11]; at 11.0 µM 0% | [11]; at 33.0 µM 0% | [11]; [18] 11% | [11]; at 50.0 µM -41.5% | [11]; at 100.0 µM -13% | [12]; at 1.2 µM 10% | [12]; at 3.7 µM -5% | [12]; at 11.0 µM -10% | [12]; at 33.0 µM 2% | [12]; at 100.0 µM -17% | [13]; at 1.2 µM 7% | [13]; at 3.7 µM 19% | [13]; at 11.0 µM 22% | [13]; at 33.0 µM 20% | [13]; at 100.0 µM 8% | [14]; at 1.2 µM 12% | [14]; at 3.7 µM 18% | [14]; at 11.0 µM 20% | [14]; at 33.0 µM 25% | [14]; at 100.0 µM 8% | [15]; [17] 43% | [15]; [18] 33% | [16]; at 1.2 µM 1% | [16]; at 3.7 µM -4% | [16]; at 11.0 µM 5% | [16]; at 33.0 µM 1% | [16]; at 100.0 µM 1%

O=C1NC(=S)NC(=O)C1=Cc1ccc([N+](=O)[O-])o1
active: [1]; at 100.0 µM 85% | [3]; at 33.0 µM 87% | [3]; at 100.0 µM 92% | [5]; at 50.0 µM 77.6% | [5]; at 100.0 µM 87%
inactive: [1]; at 1.2 µM -50% | [1]; at 3.7 µM -58% | [1]; at 11.0 µM -6% | [1]; at 33.0 µM 57% | [2]; at 1.2 µM -18% | [2]; at 3.7 µM -4% | [2]; at 11.0 µM -1% | [2]; at 33.0 µM -1% | [2]; at 100.0 µM 6% | [3]; at 1.2 µM 11% | [3]; at 3.7 µM 23% | [3]; at 11.0 µM 61% | [5]; at 1.2 µM 12% | [5]; at 3.7 µM 17% | [5]; [17] 25% | [5]; at 11.0 µM 36% | [5]; at 33.0 µM 66% | [5]; [18] 69% | [6]; at 1.2 µM -16% | [6]; at 3.7 µM -20% | [6]; [17] -19% | [6]; at 11.0 µM -12% | [6]; at 33.0 µM 0% | [6]; [18] -4% | [6]; at 50.0 µM 3.2%
